Screening data (PubChem BioAssay)
hgDAF12 agonist – agonists of H. glycines DAF-12 nuclear receptor | AID 687014 | HEK293 GAL4-hgDAF12 UAS-luciferase reporter, agonist luminescence; normalized to butyrate control | 370,000 compounds, 1.8% hits | activation, % at 6.8 µM;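 active = activation above a cutoff set at the mean of all screened compounds plus 3 SD, cut at about 10% in these data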
hcDAF-12 act – activates DAF-12 receptor from parasite H. contortus; 370,000 compounds, 1.4% hits; HEK293 hcDAF-12 lit1-tk-luc reporter, luminescence; 0% DMSO, 100% Δ7-dafachronic acid; activation, % at 6.8 µM; AID 652067;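 active = activation above the mean of all tested compounds plus 3 SD, cut at about 5.5% in these data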
DAX1 inh-1 – NR0B1 (DAX1) inhibition. P51843. HEK293 Gal4-DAX1 luciferase reporter, luminescence. inhibition, % at 6.75 µM. 340,000 compounds, 0.99% hits. AID 504766;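 active = inhibition above the mean over all tested compounds plus 3 SD, cut at about 4.2% in these data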;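 also: inhibition shows as a rise in luminescence from relieved DAX1 repression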
Target sequence (P51843 207-470 limits assumed): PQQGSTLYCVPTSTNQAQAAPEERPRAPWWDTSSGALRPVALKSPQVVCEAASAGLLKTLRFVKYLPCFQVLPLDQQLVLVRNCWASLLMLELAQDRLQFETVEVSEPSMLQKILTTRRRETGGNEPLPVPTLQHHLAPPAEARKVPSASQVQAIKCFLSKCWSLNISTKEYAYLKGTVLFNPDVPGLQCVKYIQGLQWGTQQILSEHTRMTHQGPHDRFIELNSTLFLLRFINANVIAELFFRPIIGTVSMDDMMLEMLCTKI
DAX1 inh-2 – blocks DAX1 repression of SF-1 activated StAR promoter; 370,000 compounds, 1.1% hits; HEK293T StAR-luciferase reporter, SF-1/DAX-1 repression relief; inhibition, % at 6.8 µM;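 active = inhibition above the mean over all tested compounds plus 3 SD, cut at about 3.6% in these data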;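 also: higher inhibition means more luminescence from relief of DAX-1 repression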
ssDAF-12 act – activators of S. stercoralis DAF-12 nuclear receptor | HEK293 ssDAF-12/GRIP1 lit1-tk-luc reporter, luminescence; % of 3 µM dafachronic acid response | activation, % at 6.8 µM | 370,000 compounds, 1% hits | AID 652126;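 active = activation above the mean over all tested compounds plus 3 SD, cut at about 0.9% in these data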
PolyA inh – yeast polyadenylation inhibition | activity score, % at 12 µM | S. cerevisiae SKY197-pL101 polyadenylation reporter, beta-gal luminescence; efflux-impaired pdr1/pdr3 knockout yeast; score 100 = 6 SD above DMSO | AID 1875 | 300,000 compounds, 0.02% hits;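 active = lowest replicate activity score at least 50, where 100 means six control SD above control mean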;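 also: yeast exposed to compound for 9 h at 30 °C; higher score means more reporter readthrough which indicates perturbed polyadenylation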
Large screens that a line does not name were inactive. Sampled rows, rich in hits. Any-hit rate of the full collection: about 4.1%.

O=c1[nH]c(-c2ccc3c(c2)OCO3)nc2c1sc(=S)n2-c1ccccc1	ssDAF-12 act 1.0
CC(=O)Nc1ccc(SCC(=O)c2cc(C)n(-c3ccccc3)c2C)cc1	none
COc1cc(-c2nnc(-c3cc(-c4ccccc4)nc4ccccc34)o2)cc(OC)c1OC	ssDAF-12 act 1.2 (no result: PolyA inh)
Cc1cccc(C(=O)NNC(=O)c2cccc(C)c2)c1	none
O=C(N/N=C/c1ccccc1F)c1ccccc1OCc1ccccc1	none
Cc1ccccc1C(=O)Nc1ccc2c(c1)OCCO2	hgDAF12 agonist 11.0, ssDAF-12 act 1.8
c1ccc(-c2nc3ccccc3[nH]2)nc1	ssDAF-12 act 1.3
O=C(O)c1ccccc1-c1ccccc1C(=O)Nc1ccc(-c2nc3cc(Cl)ccc3o2)cc1	none
COc1cccc(CN(C)C(=O)Cc2c[nH]c3ccccc23)c1	hcDAF-12 act 6.1
O=C(O)/C=C\C(=O)Nc1ccccc1C#Cc1ccccc1	hgDAF12 agonist 10
CCOP(=O)(OCC)c1ccc2c(c1)C(=O)c1ccccc1-2	none (no result: DAX1 inh-1, DAX1 inh-2, PolyA inh)
CSc1nsc(SCC(=O)NC2CCCCC2)n1	hcDAF-12 act 5.6
O=C(Nc1nc2c(s1)CCCC2)c1ccc(Br)s1	hcDAF-12 act 6.2
COc1cc(/C=C2\SC(=S)N(NS(=O)(=O)c3ccccc3)C2=O)ccc1O	PolyA inh 85
COc1ccc(C(=O)O)cc1S(=O)(=O)Nc1ccccc1Cc1ccccc1	none
OCCc1c[nH]c2ccccc12	DAX1 inh-1 4.5
CCN(CC)C(=O)CC[C@H]1CC[C@]2(CCCN(Cc3ccncc3)C2)O1	none (no result: DAX1 inh-1, PolyA inh)
Nc1c(C(=O)N2CCCCC2)sc2nc3c(cc12)CCCC3	hgDAF12 agonist 12
NC(=O)CCN1CCCCC1	DAX1 inh-1 4.5
Cc1nn(CCC(=O)NNC(=O)NCc2ccccc2)c(C)c1[N+](=O)[O-]	none (no result: DAX1 inh-1, PolyA inh)
Cc1ccc(-c2nc3ccccc3n2C)o1	hgDAF12 agonist 11.3, DAX1 inh-2 3.8
CCCCN1CCN(C(=O)c2cn(C(C)c3ccccc3)nn2)CC1 (stereo not given)	none (no result: DAX1 inh-1, PolyA inh)
COc1ccccc1N1CCN(C(=O)c2cc3cc(F)ccc3[nH]2)CC1	hcDAF-12 act 5.8
Cc1ccc(C(=O)NNC(=S)Nc2cccc3ccccc23)s1	hcDAF-12 act 6.3, ssDAF-12 act 1.2
Cc1cc(C)cc(Nc2ncc3c(n2)CCCC3=O)c1	DAX1 inh-2 3.9
CCSc1nnc(SCC(=O)NC2CCCCC2)s1	none (no result: PolyA inh)
O=C1NC(c2ccc3c(c2)OCO3)c2c(-c3ccccc3)n[nH]c21 (stereo not given)	none (no result: DAX1 inh-1, PolyA inh)
Cc1ccc(C2CC(=O)c3cnn(-c4nc(C)cc(C)n4)c3C2)cc1 (stereo not given)	none
N#C/C(=N\Nc1ccccc1F)C(=N)N1CCCCC1	hgDAF12 agonist 11
Clc1ccc2nc(-c3ccc(Cl)nc3)[nH]c2c1	hgDAF12 agonist 12
Cc1nn(-c2ccccc2)c(N)c1C(O)(CSc1nccn1C)C(F)(F)F (stereo not given)	ssDAF-12 act 0.9
Cn1cccc1C(=O)NC(=O)CSc1nc2ccccc2s1	ssDAF-12 act 1.0
CC(=O)c1c(C)[nH]c(C(=O)N(CCc2ccccc2)Cc2ccccc2)c1C	hcDAF-12 act 5.9
C[C@@H](NC(=O)c1[nH]cnc1C(=O)Nc1cccc(Cl)c1)c1ccccc1	none (no result: PolyA inh)
C(=N\Nc1nncc2ccccc12)/c1cccnc1	none (no result: DAX1 inh-1, PolyA inh)
C=CCOC(=O)C1=C(C)OC(N)=C(C#N)C1c1ccco1 (stereo not given)	DAX1 inh-1 8.4
CCN(CC)c1ccc(C(=S)NCc2ccccc2)cc1	DAX1 inh-1 7.3
COc1cccc(CC(=O)N2CCC(n3nccc3NC(=O)C3CC3)CC2)c1	none
Cn1ncc(Cl)c1C(=O)N1CCN(c2ncccn2)CC1	none
O=C(Nc1ccccc1)c1nc[nH]c1C(=O)NCCNC(=O)c1[nH]cnc1C(=O)Nc1ccccc1	none (no result: PolyA inh)
C[C@@H]1CN(C(=O)c2cc(COc3cccc(C(F)(F)F)c3)on2)C[C@H](C)O1	hgDAF12 agonist 11
COc1ccc2c(c1)nc(-c1cccc(Br)c1)c(=O)n2C(c1ccccn1)c1nc2ccccc2[nH]1 (stereo not given)	ssDAF-12 act 0.9 (no result: DAX1 inh-1, PolyA inh)
